Assay results: PubChem BioAssay AID1626 (SRMLSC, 2009)
The campaign covered roughly 220,000 compounds. About 2,000 (0.91%) were called active. About 2% were inconclusive and are not listed. No stated cut-off is given here; in the data, inconclusive means inhibition above about 80% without an active follow-up result; inactive means below that; test concentration not stated here. Not all results are given here. Measured potencies and affinities stand elsewhere.

Assay: M. tuberculosis H37Rv growth inhibitors, H37Rv strain (AID 1626);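 further: bacteria incubated seven days before Alamar blue readout; 0% = bacteria only wells and 100% = bacteria with antibiotic wells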
Conditions: active compounds read high, concentration not given here
For Cc1cccc(-n2ncc3c(Nc4ccc(F)cc4)ncnc32)c1, the inhibition was 8.29% (inactive). In the case of COc1ccc(N2C(=O)c3ccccc3S2(=O)=O)cc1, the inhibition is reported as -3.28% (inactive). With COc1ccc(CN2CN=C(Nc3nc4ccccc4s3)NC2)cc1 the inhibition was -0.93% (inactive). In the case of CCNC(=S)N/N=C/c1ccc(OCCOc2ccccc2C)cc1, the inhibition is reported as -4.17% (inactive). With COC(=O)c1ccc(CNC(=O)COc2ccccc2Br)o1 the inhibition was 5.3% (inactive). With CC[n+]1ccccc1/C=C/Nc1ccccc1 the inhibition was -7.49% (inactive). For O=C(CSc1nccc(=O)[nH]1)Nc1ccc2c(c1)OCCO2, the inhibition was 31.1% (inactive). In the case of O=C(CSc1nccc(=O)[nH]1)Nc1ccc(F)c(Cl)c1, the inhibition is reported as -0.08% (inactive). With S=c1[nH]nc(-c2ccncc2)n1/N=C/C(Cl)=C\c1ccccc1 the inhibition was 6.36% (inactive). For COc1cc(CNc2ncn[nH]2)ccc1OCc1cccc(C)c1, the inhibition was 5.16% (inactive). In the case of COc1ccc(O)c(C(=O)c2cnc3c(c2)CN(C)C(=O)N3)c1, the inhibition is reported as -1.06% (inactive). For CC1(C)CC(NC(=O)c2ccccn2)CC(C)(C)N1O, the inhibition was 1.26% (inactive). In the case of S=C1NCCNC(=S)NCCOCCOCCOCCN1, the inhibition is reported as -1.99% (inactive). With Clc1ccc(-n2ncc3c(NCCCn4ccnc4)ncnc32)cc1 the inhibition was -5.48% (inactive). For Cc1cc(NCCCN2CCOCC2)n2ncc(-c3ccccc3)c2n1, the inhibition was 7.39% (inactive). In the case of Cc1cc(NCCCn2ccnc2)n2ncc(-c3ccccc3)c2n1, the inhibition is reported as 18.5% (inactive). With CC(C)(C)c1cc(-n2ccnc2)n2ncc(-c3ccc(Cl)cc3)c2n1 the inhibition was 6.96% (inactive). With COC(=O)c1cc(Br)c(=O)n(CCC2=CCCCC2)c1 the inhibition was -7.27% (inactive). In the case of O=C(NC(=S)Nc1ccc(CN2CCOCC2)cc1)c1ccco1, the inhibition is reported as -0.41% (inactive). In the case of COc1ccc(-c2[nH]ncc2CN2CCC(N3CCSCC3)CC2)c(F)c1, the inhibition is reported as -0.36% (inactive). In the case of Cc1ccc(-c2nn(-c3ccccc3)cc2/C=N/NC(=O)c2ccc(Br)o2)cc1, the inhibition is reported as 0.66% (inactive). For Clc1ccc(Cl)c(OCCCCNCc2ccccc2)c1, the inhibition was 11.2% (inactive). For Clc1cc(Br)ccc1OCCCNCc1ccccc1, the inhibition was 23% (inactive). With Cc1ccc(C)c(OCCCC(=O)Nc2ccc(N3CCOCC3)cc2)c1 the inhibition was -9.52% (inactive). In the case of Cn1c(SCC(=O)N2CCOCC2)nnc1-c1cnccn1, the inhibition is reported as -10.3% (inactive). In the case of CCCCOc1ccc(C(=O)Nc2cc(C)c(OCC(=O)N3CCOCC3)c(C)c2)cc1, the inhibition is reported as -1.36% (inactive). For CCC(C)[C@H](N)c1nnc(SCC(=O)c2ccc(Cl)cc2)o1 (stereo partly specified), the inhibition was -1.21% (inactive). In the case of Cn1c(SCCCC(=O)c2ccc(F)cc2)nnc1-c1ccncc1, the inhibition is reported as 5.49% (inactive). With CC1=C(CCN2CCN(C(C)C)C(CCO)C2)C(C)(C)CCC1 (stereo unspecified) the inhibition was 1.16% (inactive). For CC1=C(CCN2CCN(C3CCCC3)C(CCO)C2)C(C)(C)CCC1 (stereo unspecified), the inhibition was 3.37% (inactive). In the case of CC1(C)Oc2ccc3ccc(=O)oc3c2/C(=C/Nc2ccccn2)C1=O, the inhibition is reported as -6.19% (inactive). With COc1ccc(OC)c(CCNC(=O)C(=O)Nc2ccc3nc4n(c(=O)c3c2)CCCCC4)c1 the inhibition was 9.2% (inactive). For Cc1ccc(-c2csc(/C(C#N)=C/Nc3ccc4c(c3)OCCO4)n2)cc1, the inhibition was -3.12% (inactive). In the case of CCN(CC)CCOC(=O)c1cccc(OC)c1, the inhibition is reported as -3.6% (inactive). With COc1ccc(-c2csc(/C(C#N)=C/Nc3ccc4c(c3)OCCO4)n2)cc1 the inhibition was 5.83% (inactive). With COc1cccc(-c2csc(/C(C#N)=C/Nc3cc4oc5ccccc5c4cc3OC)n2)c1 the inhibition was 6.75% (inactive). With N#C/C(=C\Nc1ccc2c(c1)OCCO2)c1nc(-c2ccccc2)cs1 the inhibition was -0.56% (inactive). In the case of COc1cc2c(cc1N/C=C(\C#N)c1nc(-c3ccc(F)cc3)cs1)oc1ccccc12, the inhibition is reported as 5.47% (inactive). For Cn1c(=O)c2c(ncn2CC(=O)OCC(=O)NCc2ccc(Cl)cc2)n(C)c1=O, the inhibition was -4.25% (inactive). In the case of CCOC(=O)CSC(CC)C(=O)Nc1nnc(CC)s1 (stereo unspecified), the inhibition is reported as 8.43% (inactive). With Cc1cc(Cl)ccc1N(CC(=O)NCc1ccc2c(c1)OCO2)S(C)(=O)=O the inhibition was -3.37% (inactive). In the case of O=C(CCC(=O)c1cccs1)OCc1nc2ccccc2s1, the inhibition is reported as -8.64% (inactive). With CC[C@@H](CO)C1CC2NC3CC4(c5ccccc5N(C)[C@@H]24)C(O)C31 (stereo partly specified) the inhibition was -2.7% (inactive). In the case of COc1ccc(/C=N/N2C(=O)c3ccccc3C2=O)cc1, the inhibition is reported as 1.55% (inactive). For CCCCC(=O)Nc1nc(C)c(-c2csc(Nc3ccccc3OC)n2)s1, the inhibition was 6.85% (inactive). In the case of CCCCCC(=O)Nc1nc(C)c(-c2csc(Nc3ccccc3OC)n2)s1, the inhibition is reported as 3.41% (inactive). For CCN(CC)CCCN1C(=O)C(O)=C(C(=O)c2cc3ccccc3o2)C1c1ccccn1 (stereo unspecified), the inhibition was -1.65% (inactive). For N#CCSCC(=O)Nc1ccc(Cl)cc1, the inhibition was -6.68% (inactive). In the case of CC(=O)Nc1ccc(S(=O)(=O)NCCC(=O)Nc2ccc(C)c(Cl)c2)cc1, the inhibition is reported as 1.88% (inactive). For Cc1ccc(NC(=O)CSCC#N)cc1, the inhibition was -3.07% (inactive). In the case of Cc1ccc(S(=O)(=O)NCCC(=O)Nc2ccc(Cl)c(Cl)c2)cc1C, the inhibition is reported as 68.7% (inactive). With O=C(Nc1cccc(S(=O)(=O)NC2=NCCCCC2)c1)c1cc(-c2ccncc2)nc2ccccc12 the inhibition was 5.09% (inactive). In the case of CNc1nc(N)c(C(=O)C23CC4CC(CC(C4)C2)C3)s1, the inhibition is reported as 7.78% (inactive). With CC1CN(c2ncc(/C=N/NC(=O)c3ccccc3O)s2)CC(C)O1 (stereo unspecified) the inhibition was 48% (inactive). For OCCOCCN1CCN(C(c2ccccc2)c2ccc(Cl)cc2)CC1 (stereo unspecified), the inhibition was -10.7% (inactive). For c1ccc(OCCOCCN2CCOCC2)cc1, the inhibition was 8.38% (inactive). In the case of O=C(NN1CCN(Cc2ccccc2)CC1)c1ccc(Cl)cc1, the inhibition is reported as -1.31% (inactive). In the case of NC(=O)COc1ccc2oc(-c3ccccc3)cc(=O)c2c1, the inhibition is reported as 1.94% (inactive). In the case of CC(C)(C)OC(=O)COc1cc(O)c2c(=O)cc(-c3ccccc3)oc2c1, the inhibition is reported as 5.56% (inactive). With CCOC(=O)Cc1nnc(-c2ccccc2)o1 the inhibition was -3.07% (inactive). In the case of O=C(COc1cc(O)c2c(=O)cc(-c3ccccc3)oc2c1)c1ccccc1, the inhibition is reported as -4.52% (inactive). For CCOC(=O)c1cc(=O)c2ccc(OCC(=O)Nc3ccccc3)cc2o1, the inhibition was 3.25% (inactive). For CCOC(=O)c1cccc(COC(=O)c2cccc(-c3nnc(-c4ccccc4)o3)c2)c1, the inhibition was 2.8% (inactive). In the case of CCOc1ccc(-c2nnc(-c3ccccc3)o2)cc1, the inhibition is reported as 8.69% (inactive). In the case of CCc1ccc(C(=O)COC(=O)c2ccc(-c3nnc(-c4ccccc4)o3)cc2)cc1, the inhibition is reported as -8.3% (inactive). For C#CCn1c(=NC(=O)c2ccc(Br)s2)sc2cccc(OC)c21, the inhibition was 49.8% (inactive). For CCn1c(=O)cc(SCC(=O)N2CCN(c3ccccc3OC)CC2)c2ccccc21, the inhibition was -4.03% (inactive). For COP(=O)(NC(=O)C(Cl)(Cl)Cl)OC, the inhibition was -4.54% (inactive). For Cc1ccc(SCC(=O)Nc2ccc(N3CCN(c4ccccc4)CC3)c(F)c2)cc1, the inhibition was 3.11% (inactive). In the case of CS(=O)(=O)NCCNc1ccc(C(F)(F)F)cc1[N+](=O)[O-], the inhibition is reported as -3.33% (inactive). For COc1ccc(C2CC(=O)C(C=NCCO)=C(O)C2)cc1OC (stereo unspecified), the inhibition was -9.01% (inactive). For CN(CCc1cnn(C)c1)Cc1cn[nH]c1-c1ccc(-c2ccccc2)cc1, the inhibition was 3.7% (inactive). In the case of Cc1c(NC(=O)/C(=C\c2ccccc2)NC(=O)c2ccccc2)c(=O)n(-c2ccccc2)n1C, the inhibition is reported as -13.7% (inactive). In the case of COc1ccc(OCC(=O)N/N=C2\CCCc3ccccc32)cc1, the inhibition is reported as 1.63% (inactive). For O=C(NNS(=O)(=O)c1ccccc1Cl)c1nn(-c2ccc(F)cc2)ccc1=O, the inhibition was 2.66% (inactive). With CCOC(=O)C(Oc1ccc2c(-c3ccccc3)cc(=O)oc2c1)c1ccccc1 (stereo unspecified) the inhibition was 15.1% (inactive). In the case of CCOc1ccc(-c2nnc(-c3ccncc3)o2)cc1, the inhibition is reported as 7.35% (inactive). With O=C(O)COc1ccc2c(-c3ccccc3)cc(=O)oc2c1 the inhibition was -6.46% (inactive). In the case of CCOc1ccc(-c2nnc(-c3ccc(OC)cc3)o2)cc1, the inhibition is reported as 3.3% (inactive). With CC(Oc1ccc2c(-c3ccccc3)cc(=O)oc2c1)C(=O)O (stereo unspecified) the inhibition was -19.3% (inactive). For O=C(O)C(Oc1ccc2c(-c3ccccc3)cc(=O)oc2c1)c1ccccc1 (stereo unspecified), the inhibition was -7.84% (inactive). In the case of N#Cc1ccc(NC(=O)c2cc(-c3cccs3)on2)cc1, the inhibition is reported as -3.45% (inactive). For Cc1cc(C(=O)CSc2nnc(-c3ccc(Cl)cc3)n2C)c(C)n1CC1CCCO1 (stereo unspecified), the inhibition was -5.79% (inactive). In the case of CCn1c(=O)c(=O)[nH]c2cc(C(=O)NC3CCCC3)ccc21, the inhibition is reported as -14.3% (inactive). In the case of COC(=O)c1cc(C)nc(Sc2ccccc2NC(C)=O)n1, the inhibition is reported as -6.62% (inactive). For COc1ccc(-c2cnc(N)nc2-c2ccc(OC)cc2O)cc1, the inhibition was -8.12% (inactive). In the case of Nc1ncc2c(n1)-c1ccccc1CC2, the inhibition is reported as 4.21% (inactive). With Cc1nonc1NC(=O)CSc1ccc(-c2ccccc2)nn1 the inhibition was 29.3% (inactive). With Cc1ccc(-c2ccc(SCC(=O)Nc3cc(C)on3)nn2)cc1 the inhibition was 1.42% (inactive). In the case of CCOC(=O)c1ccc(NC(=O)CSc2ccc(-c3ccncc3)nn2)cc1, the inhibition is reported as 78% (inactive). In the case of Cc1ccc(CNC(=O)CSc2ccc(-c3ccccn3)nn2)cc1, the inhibition is reported as 9.75% (inactive). For Cc1nnc(NC(=O)CSc2ccc(-c3ccccn3)nn2)s1, the inhibition was -8.09% (inactive). With CCOC(=O)c1ccccc1NC(=O)CSc1ccc(-c2cccnc2)nn1 the inhibition was 1.73% (inactive). In the case of Cc1csc(NC(=O)CSc2ccc(-c3ccccc3)nn2)n1, the inhibition is reported as -4.14% (inactive). In the case of CC(=O)Nc1cccc(NC(=O)CSc2ccc(-c3ccccn3)nn2)c1, the inhibition is reported as 5.52% (inactive). In the case of CC(C)CNC(=O)c1cccc(NC(=O)C(C)Oc2ccccc2)c1 (stereo unspecified), the inhibition is reported as 9.89% (inactive).
